# Screens deposited in PubChem BioAssay by National Center for Advancing Translational Sciences (NCATS).
# ELG1 DNA repair – qHTS screen for small molecules that inhibit ELG1-dependent DNA repair in human embryonic kidney (HEK293T) cells expressing luciferase-tagged ELG1 | HEK293T ELG1-luciferase reporter, luminescence, 16 h; DNA damage induced by 5-fluorouridine | Potency, µM (doses to about 46.1 µM), inactives show at the top dose activity change, negative = inhibition, usual class: inhibitors | 330,000 tested, 2.3% active | AID 504467, 2011; note: potency is the fitted concentration of half-maximal effect; nearly all actives have a fitted effect of over 55% in size
#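 Quantitative HTS, concentration-response format. 2,000 cells/well co-treated with 5-fluorouridine and compound, 16 hr in 5% CO2 at 37 °C; ONE-Glo luminescence read after 30 min.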
# FBPA coupling cs – qHTS Assay for Inhibitors of Fructose-1,6-bisphosphate Aldolase from Giardia Lamblia: Coupling assay counterscreen | coupling enzyme system counterscreen, AmpLite Red fluorescence | activity change, negative = inhibition, % at 58.2 µM, hits read low | 290,000 tested, 0.67% active | AID 2472, 2010; in the data active = activity change below about -30%
#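 Activity here indicates interference with the coupling reaction, not aldolase inhibition. Compounds at 57.5 uM final met coupling enzymes for 10 min at RT; substrate and AmpLite Red detection followed, with a 525/598 nm fluorescence read after 20 min.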
# RORgamma inh – qHTS for inhibitors of ROR gamma transcriptional activity | Nuclear receptor ROR-gamma (Mus musculus), P51450 | 310,000 tested, 5.4% active | Drosophila S2 Gal4-RORgamma UAS-luciferase reporter, 20 h | Potency, µM (series often up to 53.6 µM), for the others: at the highest dose activity change, negative = inhibition, hits mostly inhibitors; note: potency is the fitted concentration of half-maximal effect; nearly all actives have a fitted effect of over 60% in size
#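 Luminescence from a UAS-regulated Photinus luciferase reporter in stably transfected Drosophila Schneider cells is measured; decreased signal marks ROR gamma inhibition. Fusion expression is induced by 700 uM copper sulfate for 20 hr.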
# VP16 counter – VP16 counterscreen qHTS for inhibitors of ROR gamma transcriptional activity | Potency, µM (titrated, usually from 53.6 µM), without a hit: top-dose activity, negative = inhibition, actives largely listed as inhibitors | Drosophila S2 Gal4-VP16 UAS-luciferase, luminescence, 20 h | 310,000 tested, 3.5% active;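 note: Gal4-VP16 expression switched on by copper sulfate through the metallothionein promoter; potency is the fitted concentration of half-maximal effect; nearly all actives have a fitted effect of over 50% in size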
# TSHR antagonist – Antagonists of the Thyroid Stimulating Hormone Receptor: HTS campaign; Thyrotropin receptor (Homo sapiens), P16473; TSHR-expressing cells, TSH-stimulated cAMP HTRF, 2 h; stronger effect = lower value; activity change, negative = inhibition, % at 11.5 µM; 330,000 tested, 0.2% active; AID 504810, 2011;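 active = activity change below a set negative limit, meaning inhibition stronger than a set level, cut at about -70% in these data; inconclusive = activity change between two set negative limits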
# Target sequence (P16473 whole entry, looked up): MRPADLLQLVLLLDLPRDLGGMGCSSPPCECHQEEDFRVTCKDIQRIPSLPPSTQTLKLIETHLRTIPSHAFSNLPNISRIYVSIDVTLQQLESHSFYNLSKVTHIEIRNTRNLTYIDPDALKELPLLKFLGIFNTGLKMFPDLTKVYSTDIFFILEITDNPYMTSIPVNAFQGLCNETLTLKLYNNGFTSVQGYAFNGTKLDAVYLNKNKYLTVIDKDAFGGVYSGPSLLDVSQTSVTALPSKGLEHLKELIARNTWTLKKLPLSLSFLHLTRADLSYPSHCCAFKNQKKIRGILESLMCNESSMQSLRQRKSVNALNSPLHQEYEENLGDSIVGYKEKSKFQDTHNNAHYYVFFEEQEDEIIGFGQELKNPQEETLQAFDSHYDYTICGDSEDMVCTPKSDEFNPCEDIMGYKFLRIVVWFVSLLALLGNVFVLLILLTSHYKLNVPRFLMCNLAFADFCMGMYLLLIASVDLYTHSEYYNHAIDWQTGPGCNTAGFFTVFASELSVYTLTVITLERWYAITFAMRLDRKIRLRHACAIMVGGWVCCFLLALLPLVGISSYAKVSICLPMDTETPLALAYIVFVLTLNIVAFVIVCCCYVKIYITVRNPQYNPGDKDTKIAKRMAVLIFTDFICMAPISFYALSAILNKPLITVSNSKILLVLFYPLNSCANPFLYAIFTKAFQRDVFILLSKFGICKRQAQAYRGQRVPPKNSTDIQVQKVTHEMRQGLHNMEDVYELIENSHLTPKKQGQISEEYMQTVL
#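 Read-out is FRET at 665 nm (cryptate excitation 337 nm) from a cryptate-tagged anti-cAMP antibody, competed by cell cAMP against cAMP-d2. Compounds are tested on freshly harvested TSHR cells challenged with 4nM TSH (EC80) for 2 hours at 37 deg C.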
# Active calls of the source: *; u = inconclusive; x = not tested or not shown; [ ] = another dose, or the depositor's remark. Shown are actives, neighbours in structure and some others; about 8% of the full set was active somewhere. Unless noted, calls come from the whole dose curve; as a rule, active = well fitted curve in the direction sought with a large enough effect; inconclusive = small, poorly fitted or top-dose-only effect, or another doubt; inactive = no such curve, though single readings can be large; an effect the other way counts as inactive or inconclusive. % is set by controls: 0 for no effect and ±100 for the full control effect.
SMILES,ELG1 DNA repair,FBPA coupling cs,RORgamma inh,VP16 counter,TSHR antagonist
Cc1cc(C(=O)CSc2nc3ccccc3[nH]2)c(C)n1C,u,-14.6,u,-29.6%,-10.1
COc1ccc(N2CCN(C(=O)Cc3csc(NC(=O)Nc4ccccc4OC)n3)CC2)cc1,16.4µM*,x,x,x,-15.6
CCn1c(O)c(/C=N/N=C2CCCCC2)c2cc(C3=NNC(=O)CC3)ccc21,0.0%,-34.8*,12.3%,-1.6%,12.9
CN1C(=O)N(C)C2=NNC=NC2(O)C1=O (stereo unspecified),x,-45.9*,u,u,x
COc1cccc2c1OC(=O)CC2c1ccccc1C (stereo unspecified),x,5.5,-29.1%[96.6 µM],6.4%[96.6 µM],x
O=C(CC(=O)c1ccccc1)c1ccccc1,x,-0.5,3.98µM*,7.94µM*,x
CCc1nc2ccccc2c(C(=O)Nc2ccc(F)cc2)c1C,0.3%,1.6,6.9%,-10.7%,23.0
COC(=O)c1ccc(-c2sc3nc(N4CCOCC4)c4c(c3c2N)CC(C)(C)OC4)o1,5.17µM*,-15.0,-2.1%,4.1%,1.8
COc1cc(C(=O)NC(=S)NNC(=O)c2ccc3c(c2)OCO3)cc(OC)c1OC,16.4µM*,8.3,u,3.7%,-3.4
CCc1noc(C)c1C(=O)Nc1nc(-c2cc(OC)ccc2OC)cs1,16.4µM*,x,x,x,-26.9
Nc1nonc1-n1nnc(C(=O)N/N=C/c2ccccc2)c1CSc1ccccc1,-6.3%,-1.5,-44.8%,-1.8%,5.1
CCC(=O)N1CCN(c2ccc(NC(=O)c3cc4ccccc4o3)cc2Cl)CC1,5.8µM*,-28.1,40.7%,-3.5%[0.365 µM],-36.1
Cc1ccc2cccnc2c1,x,x,-11.8%,1.3%,x
Cc1ccc(-c2ccc(/C=C3\C(=O)ON=C3c3ccccc3)o2)c([N+](=O)[O-])c1,u,-1.0,u,15.8µM*,-8.8
COc1ccc(C(=O)c2ccc([N+](=O)[O-])cc2)cc1S(=O)(=O)N1CCC(C(=O)O)CC1,-7.2%,3.1,-35.1%,-15.6%,-14.6
CCN1C(=O)/C(=C/C=C2\C=CN(CC)c3ccccc32)SC1=S,u,-35.7*,14.1%,-5.7%,-9.4
COc1ccc(/C=N/n2c(SC)nnc2-c2ccccc2)c(OC)c1OC,8.2µM*,3.1,-36.5%,2.3%,4.1
CS(=O)(=O)N1CCC[C@@]2(CCN(C(c3ccccc3)c3ccccc3)C2)C1,x,1.1,-4.1%,1.0%,x
O=C(N/N=C\c1cccc([N+](=O)[O-])c1O)C1COc2ccccc2O1 (stereo unspecified),7.7%,0.4,1.78µM*,2µM*,-15.1
CCC(=O)N1CCN(c2ccc(NC(=O)COc3ccc(CC)cc3)cc2)CC1,-15.3%,1.3,-13.3%,-19.7%,14.2
O=C(Nc1c(C(=O)N2CCOCC2)oc2ccccc12)c1ccccc1Cl,1.3%,x,2.8%,-0.6%,21.4
O=C(c1ccco1)N1CCN(Cc2nnc(-c3ccccc3)o2)CC1,1.0%,-0.2,-2.3%,-0.1%,2.6
O=C(COC(=O)c1ccc(NS(=O)(=O)c2cccs2)cc1)NCc1ccco1,-25.9%,3.5,22.4µM*,0.8%,7.0
O=C(COC(=O)COc1ccccc1)NC1CCCC1,u,x,x,x,-5.9
Cc1ccc(NC2=NC(=S)N(CC#N)C23CCCCC3)cc1,9.0%,1.2,17.8µM*,-20.1%,-11.9
SMILES,ELG1 DNA repair,FBPA coupling cs,RORgamma inh,VP16 counter,TSHR antagonist
COc1cccc(-c2cc(C(F)(F)F)n3ncc(C(=O)N4CCc5ccccc5C4)c3n2)c1,20.6µM*,0.5,20.3%,-7.0%,-1.8
CCOC(=O)c1c(NC(=O)C2C3C=CC(C3)C2C(=O)O)sc2c1CC(C)(C)OC2 (stereo unspecified),6.0%,5.4,2.0%,-20.9%,5.9
Cc1ccc(N(Cc2cc3ccccc3[nH]c2=O)C(=O)c2cccs2)cc1C,23.1µM*,0.4,u,-4.0%,-1.0
Oc1c(N=NC(=S)Nc2ccccc2F)c2ccccc2n1Cc1ccccc1F,u,0.1,2.51µM*,3.98µM*,-15.4
CO[C@H]1C[C@@H](O[C@@H]2[C@H](C)[C@H](O[C@@H]3O[C@@H](C)C[C@@H](N(C)C)[C@@H]3O)[C@H](C)C[C@]3(CO3)C(=O)[C@H](C)[C@H](O)[C@H](C)[C@H](C)OC(=O)[C@@H]2C)O[C@@H](C)[C@H]1O,x,0.3,8.5%[2.98 µM],-1.3%[17 µM],x
O=C(O)CN1C(=O)C(=O)N(Cc2ccc(Cl)cc2Cl)C1=O,3.1%,8.5,-12.5%,-1.6%,-7.4
O=C(COC(=O)c1ccccc1-c1nc2ccccc2s1)Nc1ccccc1C(F)(F)F,23.1µM*,2.3,u,0.4%,7.0
C[C@@H](CN(C)C[C@H]1C(=O)O[C@@H]2C[C@@]3(C)CCC[C@]4(CO4)C3CC21)[C@H](O)c1ccccc1 (stereo partly specified),x,0.2,-22.4%,-1.6%,x
CC(=O)Nc1ccc(NC(=O)c2ccccc2-n2cnnn2)cc1,u,x,x,x,-5.6
Cc1c(C(=O)N2CCOCC2)sc(NC(=O)C(C)C)c1C#N,18.5%,0.8,-0.9%,0.1%,5.9
O=C(NC(=S)Nc1ncc(Br)cc1Br)c1ccccc1,u,1.6,8.91µM*,17.8µM*,-5.8
Cc1cc(C(=O)NCC(c2ccco2)N2CCCC2)c2ccccc2n1 (stereo unspecified),8.3%,x,x,x,-1.7
CC[C@]12c3[nH]c4cc(-c5ccco5)ccc4c3CCN1C(=O)[C@@H](CC(=O)NCCC1=CCCCC1)C[C@@H]2C(=O)N1CCN(C(=O)C2CC2)CC1,20.6µM*,x,x,x,-6.0
Oc1ccc(-c2csc(Nc3ccccn3)n2)cc1O,u,0.4,5.62µM*,6.31µM*,-24.2
CC(=O)c1cnc2nc(SCc3cccc(C)c3)nn2c1C,23.2%,6.2,u,20.5%,6.1
Cc1cc(C)c(S(=O)(=O)N2CCN(C(=O)C3COc4ccccc4O3)CC2)c(C)c1 (stereo unspecified),u,x,x,x,-8.7
COc1ccc(NC(=O)N2c3ccc(OC)cc3C(C)=CC2(C)C)cc1,u,-36.3*,-30.0%,u,5.3
Cc1ccc(C)c(N2CCN(C(=O)C3CCN(S(=O)(=O)c4c(C)noc4C)CC3)CC2)c1,11.6µM*,-0.5,u,u,-11.6
CC(NC(=S)Nc1c(Br)cccc1OC(F)F)C(C)(C)C (stereo unspecified),9.0%,-0.1,10µM*,u,-11.7
CCCCC[C@H](O)/C=C\[C@H]1[C@H](C/C=C\CCCC(=O)O)[C@@H](O)C[C@H]1O (tested in a mixture with another compound),x,1.2,5.8%[16.9 µM],4.5%[17 µM],x
Cc1nc(CCNC(=O)c2cc(COc3ccc(F)cc3Cl)on2)sc1C,u,0.1,u,-20.7%,-5.1
Cc1nc(N2CCN(c3ccccn3)CC2)c2c(C)c(C(=O)N3CCN(c4ccc(F)cc4)CC3)sc2n1,23.1µM*,-2.7,2.7%,-19.9%,-0.1
